Measurements published in PubChem BioAssay AID1159580 (chemical genetic matrix, 2015).
Screen size: about 5,500 compounds; about 2,000 (36%) were called active. About 18% were inconclusive and are not listed. Cut-off read from the data, not from the text of the source: active = normalized growth mostly below about 0.91 (no sharp cut-off); inconclusive = no clear call, values can overlap the other calls; inactive = mostly above about 0.92. Some of the results follow.

Assay: chemical genetic growth profiling, strain panel (AID 1159580);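 note: tested at 20 µM; growth read once vehicle control cultures reached saturation at 30 °C; 1 = growth at the plate median or of vehicle wells; lower values mean less growth of the strain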
Settings: S. cerevisiae deletion strains, growth OD

Measured: normalized growth

NCCS(=O)(=O)O
inactive: locus YAL021C, strain ccr4, active compounds read low 0.965 | locus YAL026C, strain drs2, active compounds read low 0.978 | locus YAL030W, strain snc1, active compounds read low 0.981 | locus YAL040C, strain CLN3, active compounds read low 1 | locus YBL061C, strain skt5, active compounds read low 0.984 | locus YBR009C, strain hhf1, active compounds read low 0.981 | locus YBR023C, strain chs3, active compounds read low 0.982 | locus YBR171W, strain sec66, active compounds read low 0.97 | locus YBR231C, strain swc5, active compounds read low 0.983 | locus YBR279W, strain paf1, active compounds read low 0.985 | locus YCL011C, strain gbp2, active compounds read low 0.965 | locus YCL016C, strain dcc1, active compounds read low 0.984 | locus YCL061C, strain MRC1 (second series), active compounds read low 1 | locus YCL061C, strain MRC1, active compounds read low 0.98 | locus YCL069W, strain vba3, active compounds read low 0.976 | locus YCR088W, strain abp1, active compounds read low 0.978 | locus YDL005C, strain med2, active compounds read low 0.984 | locus YDL040C, strain nat1, active compounds read low 0.986 | locus YDR001C, strain nth1, active compounds read low 0.983 | locus YDR069C, strain doa4, active compounds read low 0.98 | locus YDR137W, strain rgp1, active compounds read low 0.971 | locus YDR150W, strain NUM1, active compounds read low 1.01 | locus YDR159W, strain sac3, active compounds read low 0.952 | locus YDR195W, strain ref2 0.924 | locus YDR297W, strain sur2, active compounds read low 0.979 | locus YDR334W, strain swr1, active compounds read low 0.948 | locus YDR335W, strain msn5, active compounds read low 0.969 | locus YDR363W, strain ESC2, active compounds read low 1 | locus YDR392W, strain spt3, active compounds read low 0.977 | locus YEL003W, strain gim4, active compounds read low 0.975 | locus YEL037C, strain rad23, active compounds read low 0.975 | locus YEL061C, strain CIN8 (second series), active compounds read low 0.97 | locus YER002W, strain NOP16, active compounds read low 0.984 | locus YER015W, strain faa2, active compounds read low 0.971 | locus YER016W, strain bim1, active compounds read low 0.975 | locus YER111C, strain swi4, active compounds read low 0.967 | locus YER155C, strain BEM2 (second series), active compounds read low 0.978 | locus YFR010W, strain ubp6, active compounds read low 0.959 | locus YGL167C, strain pmr1, active compounds read low 0.977 | locus YGL173C, strain kem1, active compounds read low 0.971 | locus YGL227W, strain vid30, active compounds read low 0.984 | locus YGL240W, strain doc1, active compounds read low 0.961 | locus YGL253W, strain hxk2, active compounds read low 0.986 | locus YHR013C, strain ard1, active compounds read low 0.968 | locus YHR027C, strain rpn1, active compounds read low 0.967 | locus YHR030C, strain SLT2, active compounds read low 0.943 | locus YHR079C, strain IRE1, active compounds read low 0.966 | locus YHR142W, strain chs7, active compounds read low 0.964 | locus YJL092W, strain hpr5, active compounds read low 0.963 | locus YJL095W, strain BCK1 (second series), active compounds read low 0.972 | locus YJL095W, strain BCK1, active compounds read low 0.998 | locus YJL115W, strain asf1, active compounds read low 0.958 | locus YJL129C, strain trk1, active compounds read low 0.961 | locus YJL154C, strain vps35, active compounds read low 0.974 | locus YJL164C, strain tpk1, active compounds read low 0.986 | locus YJL166W, strain qcr8, active compounds read low 0.986 | locus YJL187C, strain SWE1, active compounds read low 0.982 | locus YJR066W, strain TOR1, active compounds read low 0.92 | locus YJR075W, strain HOC1, active compounds read low 0.999 | locus YKL160W, strain elf1, active compounds read low 0.983 | locus YKR026C, strain gcn3, active compounds read low 0.967 | locus YKR091W, strain srl3, active compounds read low 0.979 | locus YLL001W, strain dnm1, active compounds read low 0.97 | locus YLL026W, active compounds read low 0.982 | locus YLL041C, strain sdh2, active compounds read low 0.971 | locus YLR027C, strain aat2, active compounds read low 0.981 | locus YLR113W, strain HOG1, active compounds read low 1.02 | locus YLR221C, strain rsa3, active compounds read low 0.982 | locus YLR258W, strain gsy2, active compounds read low 0.987 | locus YLR262C, strain YPT6 (second series), active compounds read low 0.99 | locus YLR320W, strain mms22, active compounds read low 0.972 | locus YLR342W, strain FKS1, active compounds read low 0.985 | locus YLR357W, strain rsc2, active compounds read low 0.972 | locus YLR370C, strain arc18, active compounds read low 0.981 | locus YLR384C, strain iki3, active compounds read low 0.977 | locus YML120C, strain ndi1, active compounds read low 0.963 | locus YMR058W, strain fet3, active compounds read low 0.97 | locus YMR125W, strain sto1, active compounds read low 0.954 | locus YMR129W, active compounds read low 0.978 | locus YMR205C, strain PFK2, active compounds read low 1 | locus YMR231W, strain pep5, active compounds read low 0.985 | locus YMR307W, strain GAS1, active compounds read low 1 | locus YNL071W, strain lat1, active compounds read low 0.981 | locus YNL128W, strain TEP1, active compounds read low 1 | locus YNL153C, strain GIM3, active compounds read low 1.04 | locus YNL175C, strain NOP13, active compounds read low 1.01 | locus YNL183C, strain NPR1, active compounds read low 0.939 | locus YNL197C, strain WHI3, active compounds read low 0.993 | locus YNL209W, strain ssb2, active compounds read low 0.973 | locus YNL224C, strain SQS1, active compounds read low 1 | locus YNL248C, strain rpa49, active compounds read low 0.944 | locus YNL322C, strain KRE1 (second series), active compounds read low 0.971 | locus YNR049C, strain mso1, active compounds read low 0.975 | locus YOR001W, strain rrp6, active compounds read low 0.957 | locus YOR070C, strain gyp1, active compounds read low 0.992 | locus YOR080W, strain dia2, active compounds read low 0.978 | locus YOR083W, strain WHI5 (second series), active compounds read low 1.03 | locus YOR083W, strain WHI5, active compounds read low 0.976 | locus YOR106W, strain vam3, active compounds read low 0.97 | locus YOR231W, strain MKK1, active compounds read low 0.954 | locus YOR265W, strain rbl2, active compounds read low 0.976 | locus YOR270C, strain vph1, active compounds read low 0.949 | locus YOR290C, strain snf2, active compounds read low 0.999 | locus YPL051W, strain arl3, active compounds read low 0.99 | locus YPL055C, strain LGE1, active compounds read low 1 | locus YPL078C, strain atp4, active compounds read low 0.966 | locus YPL106C, strain sse1, active compounds read low 0.947 | locus YPL240C, strain hsp82, active compounds read low 0.994 | locus YPL241C, strain CIN2, active compounds read low 1 | locus YPL256C, strain CLN2, active compounds read low 0.957
